TDP1 cell noCPT: qHTS for Inhibitors of human tyrosyl-DNA phosphodiesterase 1 (TDP1): qHTS in cells in absence of CPT. DT40 Tdp1-/- hTDP1 cells, no CPT, ATP luminescence, 48 h. Potency, µM (top dose mostly 46.2 µM), inactives show top-dose activity change, negative = growth inhibition, hits mostly inhibitors. AID 686978, 2013. 420,000 tested, 15% active; also: potency is read from the fitted curve at half-maximal effect; nearly all actives have a fitted effect of over 55% in size
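Readout: luminescence from CellTiter-Glo after 30 min in the dark at RT. Cells: DT40 Tdp1-/- with stable hTDP1, 400/well. Exposure: compounds alone, ≥48 hr, 37 °C.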
IL1B secr inh: qHTS for Inhibitors of Inflammasome Signaling: IL-1-beta AlphaLISA Primary Screen; 360,000 tested, 4.7% active; THP-1 LPS/ATP IL-1B secretion, AlphaLISA, 16 h; active compounds read low; AID 743279, 2014; activity change, % at 57.5 µM; in the data active = activity change below about -50%; inconclusive = mostly about -30% to -49%
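THP-1 cells pretreated 1 hr with compounds (up to 57.5 uM final), then stimulated with LPS (250 ng/mL final) plus ATP (1.25 mM final); secreted IL-1B measured by AlphaLISA after 16 hr, decreased signal indicating inhibition.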
DT40 TDP1 CPT: qHTS for Inhibitors of human tyrosyl-DNA phosphodiesterase 1 (TDP1): qHTS in cells in presence of CPT | chicken DT40 Tdp1-/-;hTDP1 cells + 20 nM CPT, ATP luminescence, 48 h | Potency, µM (top dose mostly 46.2 µM), inactives show at the top dose activity change, negative = growth inhibition, usual class: inhibitors | 420,000 tested, 12% active; also: potency is read from the fitted curve at half-maximal effect; nearly all actives have a fitted effect of over 55% in size
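Chicken DT40 Tdp1-/- cells stably complemented with human TDP1 were seeded at 400 cells/well in medium containing 20 nM camptothecin, exposed to pin-transferred compounds, and grown at 37 °C for at least 48 hr. Viability was read as ATP luminescence.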
Six1-Eya2 blk: qHTS Assay for Inhibitors of the Six1/Eya2 Interaction. activity change, % (test concentration not listed). AlphaScreen GST-Six1/His-Eya2 binding, biochemical; active compounds read low. 360,000 tested, 0.56% active; in the data active = activity change below about -65%; inconclusive = mostly about -30% to -63%
Target sequence (O00167 whole entry, looked up): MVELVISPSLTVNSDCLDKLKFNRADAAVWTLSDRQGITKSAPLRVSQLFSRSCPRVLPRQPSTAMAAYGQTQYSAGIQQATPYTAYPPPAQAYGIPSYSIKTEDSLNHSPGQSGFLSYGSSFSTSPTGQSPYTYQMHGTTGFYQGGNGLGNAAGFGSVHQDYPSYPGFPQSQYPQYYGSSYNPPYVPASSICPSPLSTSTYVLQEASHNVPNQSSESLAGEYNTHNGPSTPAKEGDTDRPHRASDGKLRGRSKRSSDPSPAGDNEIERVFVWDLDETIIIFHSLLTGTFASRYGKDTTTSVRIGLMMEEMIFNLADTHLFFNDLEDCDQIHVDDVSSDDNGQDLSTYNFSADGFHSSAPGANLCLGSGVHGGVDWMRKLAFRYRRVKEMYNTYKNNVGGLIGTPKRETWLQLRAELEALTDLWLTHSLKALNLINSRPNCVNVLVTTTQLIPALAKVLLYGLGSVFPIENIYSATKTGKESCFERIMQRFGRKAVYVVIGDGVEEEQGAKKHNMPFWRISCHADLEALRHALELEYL
Target sequence (Q15475 whole entry, looked up): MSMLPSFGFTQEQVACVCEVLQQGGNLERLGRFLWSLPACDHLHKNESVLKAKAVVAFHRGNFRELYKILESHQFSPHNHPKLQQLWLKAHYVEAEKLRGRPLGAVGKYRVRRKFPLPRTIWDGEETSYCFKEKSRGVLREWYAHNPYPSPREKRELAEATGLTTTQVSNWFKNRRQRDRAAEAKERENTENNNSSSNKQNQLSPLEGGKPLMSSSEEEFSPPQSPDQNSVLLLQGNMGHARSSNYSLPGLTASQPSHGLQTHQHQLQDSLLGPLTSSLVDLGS
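GST-Six1 + His-Eya2 (5X stock: 250/500 nM); Tris pH 8.0, 300 mM NaCl, 0.05% BSA, 0.02% Tween 20; GSH donor/Ni acceptor beads; 1 h 37 °C dark; AlphaScreen readout.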
TDP1 block: qHTS Assay for Inhibitors of Tyrosyl-DNA Phosphodiesterase (TDP1) | Potency, µM (titrated, usually from 130 µM), for the others: at the top dose activity change, negative = inhibition, usual class: inhibitors | AID 485290, 2010 | Tyrosyl-DNA phosphodiesterase 1 (Homo sapiens), Q9NUW8 | 350,000 tested, 0.28% active | recombinant TDP1, AlphaScreen DNA substrate cleavage; also: potency is read from the fitted curve at half-maximal effect; nearly all actives have a fitted effect of over 40% in size
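Recombinant human Tdp1 (E. coli-expressed, 1 nM final) preincubated with compounds 15 min at room temperature, then 5'-biotin/3'-phosphotyrosine-FITC DNA substrate (15 nM final) added for 5 min. AlphaScreen beads (10 ug/ml final) added 10 min; cleavage lowers signal.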
CtBP-E1A blk: qHTS Assay for Inhibitors of the CtBP/E1A Interaction; 340,000 tested, 0.49% active; AlphaScreen GST-E1A/His-CtBP binding, 1536-well; active compounds read low; activity change, % (no concentration beside the values); in the data active = activity change below about -65%; inconclusive = mostly about -30% to -63%
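AlphaScreen with 125 nM GST-E1A and 125 nM His-CtBP (5X stocks) in Tris pH 8.0, 300 mM NaCl, BSA, Tween 20, TCEP. Compounds preincubated 2 h at 37 deg C, then glutathione donor/nickel acceptor beads added for 1 h at 37 deg C in dark.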
Starred values were filed as active, the others as inactive; ? = inconclusive; . = no result given; [ ] = remark or other dose. Sampled rows, rich in hits. Any-hit rate of the full collection: about 18%. Unless noted, calls follow the shape of the dose curve; as a rule, active = well fitted curve in the direction sought with a large enough effect; inconclusive = small, poorly fitted or top-dose-only effect, or another doubt; inactive = no such curve, though single readings can be large; an effect the other way counts as inactive or inconclusive. % is scaled to controls: 0 for no effect and ±100 for the full control effect.

SMILES	TDP1 cell noCPT	IL1B secr inh	DT40 TDP1 CPT	Six1-Eya2 blk	TDP1 block	CtBP-E1A blk
O=C(Nc1ccccc1)c1c(F)c(F)c(F)c(F)c1F	-7.5%	-4.0	-3.2%	10.4	1.1%	11.0
CC1CCCN(c2ccc([N+](=O)[O-])s2)C1 (stereo not drawn)	6.8%	-8.3	-18.6%	-2.8	3.7%	.
CCc1cc(C(c2ccc(OC)c(OC)c2)N2CCOCC2)c(NC(=O)c2ccccc2)s1 (stereo not drawn)	20.6µM*	-124.4*	?	-4.1	5.5%	5.0
CCSC(=N)N	6.2%	7.9	-4.4%	3.8	8.0%	-7.0
CC(=O)Nc1ccc(Oc2nc(-c3ccccn3)nc3ccccc23)cc1	?	-94.0*	?	?	2.7%	-1.6
C=CCn1c(NCCc2ccccc2)nc2c1c(=O)n(C)c(=O)n2C	8.2µM*	-21.1	9.2µM*	-1.0	2.1%	-2.5
O=C(/C=C/c1ccc(Br)cc1)NC(=O)c1ccccc1O	?	-94.9*	-11.4%	-14.3	-0.6%	?
COc1ccc(-c2csc(Nc3ccc(C)cn3)n2)cc1	-26.9%	-67.5*	-1.2%	-3.5	.	-5.6
COc1ccc(-n2cc(-c3ccc(C)cc3)[n+]3c2SCC3)cc1	1.3µM*	-94.3*	1.46µM*	14.3	5.3%	-4.7
CC(C)C(=O)NC(=S)Nc1ccc(S(=O)(=O)Nc2ccccc2)cc1	-29.4%	0.8	-18.3%	12.7	7.7%	0.0
CCC(C)NC(=O)c1cnn2c1NC(c1cccs1)CC2C(F)(F)F (stereo not drawn)	-28.4%	-14.6	-10.0%	0.2	4.9%	8.8
COc1ccc(N2CCN(C(CNC(=O)C(=O)NCCc3c[nH]c4ccccc34)c3ccco3)CC2)cc1 (stereo not drawn)	?	-51.7*	-16.2%	1.9	3.5%	-16.0
CCOC(=O)Cn1c2c(c(=N)c3c1CCC3)CCC2	-7.4%	14.4	-7.7%	9.0	5.1%	4.5
COc1ccc(NC(=O)CSc2nc(C(C)C)nc3c2c(=O)n(C)c(=O)n3C)c(OC)c1	-10.9%	20.0	-15.9%	4.6	1.1%	2.6
Cc1cc(Br)cn2c(Cc3ccsc3)c(C3CCCCC3)nc12	?	0.0	?	-11.7	.	-7.9
O=C(NCC(c1cccnc1)N1CCN(c2ccccc2F)CC1)c1ccco1 (stereo not drawn)	23.1µM*	39.5	?	3.1	7.6%	-6.0
COc1ccc(C2C3C=CCC(c4ccccc4)C3C(=O)N2Cc2ccccc2)cc1Cl (stereo not drawn)	.	.	.	.	11.5%	.
O=C(N/N=C/c1cn(-c2ccccc2)nc1-c1ccc(F)cc1)c1ccc2c(c1)OCO2	18.4µM*	?	?	6.5	5.2%	-7.1
O=C(Nc1cccc(O)c1)c1ccc([N+](=O)[O-])cc1Cl	?	14.8	14.6µM*	0.6	7.9%	-8.7
Cc1cc2c(=O)oc(-c3ccc(F)cc3)nc2s1	-21.9%	-4.4	-20.0%	-7.6	-5.6%	-0.4
COCCCNC(=O)CC1C[C@H](C(=O)N(C(C)C)C(C)C)[C@@]2(C)c3[nH]c4ccc(OC)cc4c3CCN2C1=O (stereo partly drawn)	?	-0.2	-16.0%	6.5	0.1%[56.1 µM]	2.4
CC(C)=NNc1ncnc2nc[nH]c12	14.6µM*	89.4	20.6µM*	18.7	.	-21.2
COCCc1ccc(OC2(C)CCN(Cc3ccc(OC)c4ccccc34)C2)cc1 (stereo not drawn)	16.4µM*	11.2	?	1.0	.	1.5
Cc1ccc(C)n1-c1nn(S(=O)(=O)c2cccc3cccnc23)c2cccc(F)c12	-59.4%	-17.0	-7.1%	-4.6	-5.2%	-1.9
CCCC(CCC)C(=O)Nc1cccc(-c2nc3cccnc3s2)c1C	-13.9%	.	-7.7%	.	2.6%	.
SMILES	TDP1 cell noCPT	IL1B secr inh	DT40 TDP1 CPT	Six1-Eya2 blk	TDP1 block	CtBP-E1A blk
Brc1ccc(C2Nc3cccc4cccc(c34)N2)o1	18.4µM*	-77.3*	20.6µM*	-5.7	?	1.0
Cc1cc(C)cc(Nc2ncnc3nc[nH]c23)c1	-24.9%	42.9	?	3.5	.	2.6
COc1ccc(NC(=O)Cn2c(=O)n(Cc3nc(C)no3)c(=O)c3cc4c(cc32)OCO4)cc1OC	-1.0%	.	-10.3%	.	5.6%	.
O=C(Cc1ccc(F)cc1)NCc1ccc2c(c1)CCN2C(=O)c1ccc(F)cc1	9.2µM*	.	?	.	-4.4%	.
Cc1ccc(CCNC(=O)C23CN(Cc4ccccc4)CC2C(c2cccc([N+](=O)[O-])c2)=NO3)cc1 (stereo not drawn)	?	?	?	-16.4	8.4%	-23.6
CCOC(=O)/C(CCC[N+](C)(CC)CC)=N\O	-2.4%	15.5	-2.0%	7.9	2.6%	0.5
COc1ccc(-c2cc(=O)oc3cc(OC(C)C(=O)NCCCn4ccnc4)ccc23)cc1 (stereo not drawn)	20.6µM*	51.5	18.4µM*	-13.3	.	-6.1
Cc1ccc(NC(=S)NCCSc2ccc(Cl)cc2)cc1	?	-91.3*	-27.2%	0.1	7.9%	2.0
Cc1c(NC(=O)C2CCCN2C(=O)c2cccs2)c(=O)n(-c2ccccc2)n1C (stereo not drawn)	-7.1%	-7.4	5.0%	1.1	0.0%	8.8
COC(=O)Cc1[nH]nc2c1C(c1cc(OC)c(OC)c(OC)c1)C(C#N)=C(N)O2 (stereo not drawn)	4.8%	-2.8	12.8%	2.8	4.3%	11.8
O=C(CCN1CCOCC1)c1ccccc1	3.55µM*	-72.2*	2.59µM*	-3.0	-2.3%	-7.3
CC1(C)CC(Cc2ccc(C(=O)c3ccccc3)cc2)N(C(=O)OC(C)(C)C)N1 (stereo not drawn)	4.11µM*	-3.1	6.51µM*	2.4	.	-1.0
Cc1[nH]c2ccccc2c1C(=O)CCl	3.66µM*	-107.3*	2.59µM*	3.3	3.7%	.
CC1CN(CC(=O)Nc2nc(-c3ccc(Cl)cc3)cs2)CC(C)O1 (stereo not drawn)	23.1µM*	?	?	-12.2	.	-1.7
